Where a name gives a salt, the structure may show the parent alone. ± gives the standard deviation of the averaged measurements. Over roughly 2,600 compounds, “total cell number (DAPI+ nuclei) relative to DMSO vehicle control” has its median near -1.4; the lowest 2% begin near -23. The full list was thinned out, with the lowest values kept by preference.

This experiment concerns jimpy (Plp1 jimpy) mouse iPSC-derived oligodendrocyte progenitor cells. As to the kind of experiment: total cell number (DAPI+ nuclei) relative to DMSO vehicle control (SDs above negative control mean); higher = more surviving cells. Particulars: 10 µM; 3 days. Here is the method: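 Primary phenotypic screen of >3,000 bioactive compounds (Selleck L1700 and Sigma LO1280 libraries) at a single dose of 10 µM. Compounds were added to jimpy (Plp1 mutant) mouse iPSC-derived OPCs at the start of thyroid hormone-induced oligodendrocyte differentiation, one well per compound in 384-well plates. After 3 days cells were stained for MBP, Sox10 and DAPI and imaged with an Operetta system. MBP+ oligodendrocyte number and total cell number were expressed as the number of SDs above the mean of the DMSO negative control on the same plate (n=16 control wells per plate). Hits were defined as >=4 SD for oligodendrocytes and >=2 SD for total cells.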
The molecule `CCNC(=O)c1noc(-c2cc(C(C)C)c(O)cc2O)c1-c1ccc(CN2CCOCC2)cc1` showed a total cell number of -26.3.

For `CCN(c1cc(-c2ccc(CN3CCOCC3)cc2)cc(C(=O)NCc2c(C)cc(C)[nH]c2=O)c1C)C1CCOCC1`, the total cell number turned out to be 2.45.

With `Cc1cc(C)c(CNC(=O)c2cc(-c3ccc(CN4CCOCC4)cc3)cc3c2cnn3C2CCCC2)c(=O)[nH]1`, the total cell number stood at 7.3.

As for `CN[C@@H](C)C(=O)N[C@H](C(=O)N1CCC[C@H]1C(=O)Nc1snnc1-c1ccccc1)C1CCCCC1`, the total cell number was -4.08.

Molecule `O=S(=O)(O)Oc1ccc(C(c2ccc(OS(=O)(=O)O)cc2)c2ccccn2)cc1` [Sodium Picosulfate] displayed a total cell number of 0.486.

The molecule `O=C(O)C(=O)O.[NH-][C@@H]1CCCC[C@H]1[NH-].[Pt+2]` [Oxaliplatin] gave a total cell number of -23.4.

For the molecule `COc1ccc2c(Oc3ccc(NC(=O)c4c(C)n(CC(C)(C)O)n(-c5ccccc5)c4=O)nc3)ccnc2c1`, the total cell number was -3.37.

`CCOC(=O)CC(=O)N1CCSC1COc1ccccc1OC` (stereo not given) [Moguisteine] gave a total cell number of -1.39.

As for `NC1(c2ccc(-c3nc4ccn5c(=O)[nH]nc5c4cc3-c3ccccc3)cc2)CCC1`, the total cell number was -25.6.

Regarding `CC1=C(C(=O)O)N2C(=O)[C@@H](NC(=O)[C@H](N)C3=CCC=CC3)[C@H]2SC1` [Cephradine], the total cell number is -1.61.

`CN(C)CCC(c1ccc(Cl)cc1)c1ccccn1` (racemic) [(±)-Chlorpheniramine maleate] registered a total cell number of -2.22.

Consider `CCOc1cc2ncc(C#N)c(Nc3ccc(F)c(Cl)c3)c2cc1NC(=O)/C=C/CN(C)C` [Pelitinib (EKB-569)], for which the total cell number was -27.4.

`COc1cc2ncnc(Nc3ccc(F)c(Cl)c3)c2cc1NC(=O)/C=C/CN1CCCCC1` showed a total cell number of -11.6.

As to `CCOc1cc2ncc(C#N)c(Nc3ccc(OCc4ccccn4)c(Cl)c3)c2cc1NC(=O)/C=C/CN(C)C` [Neratinib (HKI-272)], the total cell number was -12.8.

On to `COc1cc2ncnc(Nc3ccc(Cl)cc3F)c2cc1OC`, for which the total cell number is -8.14.

In the case of `CCOc1cc(C(=O)Nc2ccc(Cl)c(-c3nc4ccccc4[nH]3)c2)cc(OCC)c1OCC`, the total cell number was -2.15.

Regarding `COc1cc2ncnc(Nc3ccc(F)c(Cl)c3)c2cc1OCCCN1CCOCC1` [Gefitinib (ZD1839)], the total cell number is -20.6.

The molecule `COc1cc(C(C)=O)ccc1OCCCN1CCC(c2noc3cc(F)ccc23)CC1` [Iloperidone] gave a total cell number of -2.6.

In turn, `CN(C)C/C=C/C(=O)Nc1cc2c(Nc3ccc(F)c(Cl)c3)ncnc2cc1O[C@H]1CCOC1` [Afatinib (BIBW2992)] registered a total cell number of -25.6.

With `COc1cc2nccc(Oc3ccc(NC(=O)C4(C(=O)Nc5ccc(F)cc5)CC4)cc3)c2cc1OC`, the total cell number was -20.

`C=CC(=O)Nc1cc2c(Nc3ccc(F)c(Cl)c3)ncnc2cc1OCCCN1CCOCC1` [Canertinib (CI-1033)] showed a total cell number of -24.4.

`C=CC(=O)Nc1ccc2ncnc(Nc3ccc(OCc4cccc(F)c4)c(Cl)c3)c2c1` came in with a total cell number of -12.9.

In the case of `COc1cc2c(Oc3ccc(NC(=O)C4(C(=O)Nc5ccc(F)cc5)CC4)cc3F)ccnc2cc1OCCCN1CCOCC1`, the total cell number was -27.

With `Cc1c(C(=O)N2CCOc3ccc(-c4ccc(N)nc4)cc3C2)ccc(S(C)(=O)=O)c1F`, the total cell number was -3.21.

`NOCC(=O)O` [O-(Carboxymethyl)hydroxylamine hemihydrochloride]: the total cell number worked out at 1.52.

The molecule `N#Cc1c(O)c2c(-c3ccc(-c4ccccc4O)cc3)csc2[nH]c1=O` gave a total cell number of 0.298.

In the case of `c1coc(CNc2ncnc3[nH]cnc23)c1` [Kinetin], the total cell number is 0.658.

For `COc1cc(/C=C(\C#N)C(=O)Nc2nnc(C(F)(F)F)s2)ccc1OCc1ccc(C(F)(F)F)cc1C(F)(F)F`, the total cell number was -0.657.

`Cc1cc(/C=C/C#N)cc(C)c1Nc1ccnc(Nc2ccc(C#N)cc2)n1` [Rilpivirine]: the total cell number was -9.09.

`Oc1ccc(/C=C/c2cc(O)cc(O)c2)cc1` [Resveratrol] returned a total cell number of -2.54 ± 1.

For `CCN(c1nc(N)c(C(=O)NC(=N)N)nc1Cl)C(C)C` [5-(N-Ethyl-N-isopropyl)amiloride], the total cell number was -4.19.

In turn, `O=c1cc[nH]c(=S)[nH]1` [2-Thiouracil] gave a total cell number of -0.0444.

On to `CS(=O)(=O)c1ccc(C(=O)Nc2ccc(Cl)c(-c3ccccn3)c2)c(Cl)c1` [Vismodegib (GDC-0449)], for which the total cell number was -1.63.

Regarding `CNC(=O)Nc1ccc(-c2nc(N3CC4CCC(C3)O4)c3cnn(C4CCC5(CC4)OCCO5)c3n2)cc1`, the total cell number is -8.93.

For the molecule `COc1ccccc1N1CCN(CCCNc2c(C)c(=O)n(C)c(=O)n2C)CC1` [Urapidil, 5-Methyl-], the total cell number is -1.49.

As for `CCCCCCCCCCCCCCCCCCOP(=O)([O-])OC1CC[N+](C)(C)CC1` [Perifosine], the total cell number was -0.796.

Take `CN(C)CC(c1ccc(O)cc1)C1(O)CCCCC1` (stereo not given) [Desvenlafaxine]: the total cell number was -0.735.

As to `CN(C)CC(c1ccc(O)cc1)C1(O)CCCCC1` (stereo not given) [Desvenlafaxine Succinate], the total cell number was -3.69.

In turn, `Oc1ccccc1O` [Pyrocatechol] gave a total cell number of -10.2.

In the case of `Nc1cc(=O)[nH]c(N)n1` [2,4-Diamino-6-pyrimidinone], the total cell number was -1.65.

With `CC(C)(O)CC[C@@H](O)[C@](C)(O)[C@H]1CC[C@@]2(O)C3=CC(=O)[C@@H]4C[C@@H](O)[C@@H](O)C[C@]4(C)[C@H]3CC[C@]12C` [20-Hydroxyecdysone], the total cell number was -0.544.

As to `CC(S)C(=O)NCC(=O)O` (stereo not given) [Tiopronin], the total cell number is -2.65.

As for `C=C(C)[C@@H]1CC=C(C(=O)O)CC1` [(-)-Perillic acid], the total cell number was -1.68.

Regarding `CN(C)c1ccc(-c2nc3ncc(Cl)c(N4CCN(CC(=O)Nc5nccs5)CC4)c3[nH]2)cc1`, the total cell number worked out at 1.85.

Molecule `O=C1CCC(N2C(=O)c3ccccc3C2=O)C(=O)N1` (racemic) [(±)-Thalidomide] had a total cell number of -2.18.

In turn, `O=C1CCC[C@@H]2[C@H]3CCC[N+]4([O-])CCC[C@@H](CN12)[C@@H]34` (stereo not given in full) [Oxymatrine] came in with a total cell number of -0.222.

For the molecule `COc1cc2c(Nc3ccc(NC(=O)c4ccccc4)cc3)ncnc2cc1OCCCN1CCOCC1`, the total cell number is -26.6.

`COc1cc2c(N3CCN(C(=O)Nc4ccc(OC(C)C)cc4)CC3)ncnc2cc1OCCCN1CCCCC1` [Tandutinib (MLN518)] returned a total cell number of -10.3.

Molecule `C#Cc1cccc(Nc2ncnc3cc(OC)c(OCCCCCCC(=O)NO)cc23)c1` showed a total cell number of -18.7.

Molecule `CCOC(=O)[C@@H](N)Cc1ccc(O)c(O)c1` [L-Dopa ethyl ester] yielded a total cell number of -2.07.

`CO[C@H]1/C=C\C=C(/C)C(=O)NC2=CC(=O)C(NCCN(C)C)=C(C[C@@H](C)C[C@H](OC)[C@H](O)[C@@H](C)/C=C(\C)[C@@H]1OC(N)=O)C2=O` [17-DMAG (Alvespimycin) HCl] registered a total cell number of -26.5.

Turning to `C=CCNC1=C2C[C@@H](C)C[C@H](OC)[C@H](O)[C@@H](C)/C=C(\C)[C@H](OC(N)=O)[C@@H](OC)/C=C\C=C(/C)C(=O)NC(=CC1=O)C2=O` [17-AAG (Tanespimycin)], the total cell number is -25.

For the molecule `COC1=C2C[C@@H](C)C[C@H](OC)[C@H](O)[C@@H](C)/C=C(\C)[C@H](OC(N)=O)[C@@H](OC)/C=C\C=C(/C)C(=O)NC(=CC1=O)C2=O` [Geldanamycin], the total cell number was -12.3.

Molecule `CN(NC(=O)CC(=O)NN(C)C(=S)c1ccccc1)C(=S)c1ccccc1` [Elesclomol (STA-4783)] registered a total cell number of -1.04.

`CCC(C)(Oc1ccc(C2(c3ccc(OC(C)(CC)C(=O)O)cc3)CCCCC2)cc1)C(=O)O` (stereo not given) [Clinofibrate]: the total cell number stood at 1.25.

For the molecule `N[C@H]1C[C@@H]1c1ccc(-c2cccc(O)c2)cc1`, the total cell number was -3.31.

In turn, `Cc1ccc(C(=O)Cn2c3c(sc2=N)CCCC3)cc1` [Pifithrin-? (PFT?)] returned a total cell number of 1.69.

`OC[C@H]1O[C@@H](n2cnc3c(N[C@H]4CCC[C@@H]4O)ncnc32)[C@H](O)[C@@H]1O` returned a total cell number of 0.458.

In turn, `CC(Cc1ccc(O)c(O)c1)(NN)C(=O)O` (stereo not drawn) [S-(-)-Carbidopa] displayed a total cell number of -1.61.

Molecule `Cc1cc(Cn2cnc3c2C[C@@H](C(=O)O)N(C(=O)C(c2ccccc2)c2ccccc2)C3)ccc1N` gave a total cell number of -6.04.

`O=C(Nc1ccccc1-c1cn2c(CN3CCNCC3)csc2n1)c1cnc2ccccc2n1` gave a total cell number of -27.8.

`C=C1C[C@@]23CC[C@H]4[C@@](C)(CCC[C@@]4(C)C(=O)O)[C@@H]2CC[C@]1(O)C3` [Steviol] displayed a total cell number of -0.619.

In turn, `Cc1cc(NC(=O)Nc2ccc3c(ccn3C)c2)sn1` came in with a total cell number of -1.4.

Molecule `CC(C)c1cc(-c2n[nH]c(=O)n2-c2ccc3c(ccn3C)c2)c(O)cc1O` [Ganetespib (STA-9090)] gave a total cell number of -25.4.

Consider `CN(C[C@@H]1COCCO1)S(=O)(=O)Nc1ccc2ccc3ncc(-c4cnn(C)c4)cc3c(=O)c2c1`, for which the total cell number is -9.05.

`Cc1ccc(C(=O)N(CCCN)[C@@H](c2nc3cc(Cl)ccc3c(=O)n2Cc2ccccc2)C(C)C)cc1` displayed a total cell number of -27.5.

Molecule `Cc1ccc(C(=O)N(CCCN)[C@@H](c2oc3cc(Cl)ccc3c(=O)c2Cc2ccccc2)C(C)C)cc1` registered a total cell number of -15.1.

Consider `CNC(=O)CN(CCN(CCN(CC(=O)[O-])CC(=O)NC)CC(=O)[O-])CC(=O)[O-].[Gd+3]` [Gadodiamide], for which the total cell number was -14.9.

In the case of `C=CCNC(N)=S` [Allylthiourea], the total cell number is 6.27.

`CCc1ccc(OCc2ccccc2C(=O)Nc2ccc3nc(C)cc(N)c3c2)cc1` came in with a total cell number of -12.5.

As to `COc1cc2nccc(Oc3ccc(NC(=O)NC4CC4)c(Cl)c3)c2cc1C(N)=O` [Lenvatinib (E7080)], the total cell number is -9.34.

Regarding `COc1cc2nccc(Oc3ccc(NC(=O)Nc4cc(C)on4)c(Cl)c3)c2cc1OC` [Tivozanib (AV-951)], the total cell number was -23.5.

For the molecule `COc1cc(OC)c(NC(=O)Nc2cc(C)on2)cc1Cl`, the total cell number is -0.876.

The molecule `Nc1nccc2c1ncn2C1C=C(CO)C(O)C1O` (stereo not given) [3-Deazaneplanocin A (DZNeP)] had a total cell number of -9.16.

`CN(C)C[C@H](O)Cn1c2ccc(Br)cc2c2cc(Br)ccc21` (racemic) [Wiskostatin] came in with a total cell number of -4.17.

Molecule `Nc1n[n+]([O-])c2ccccc2[n+]1[O-]` [Tirapazamine] gave a total cell number of -6.5.

As to `COc1ccc2[nH]c([S+]([O-])Cc3ncc(C)c(OC)c3C)nc2c1` (stereo not given) [Omeprazole], the total cell number amounted to 5.38.

Turning to `COc1c(C)cnc(Cn2cnc3c(Cl)nc(N)nc32)c1C`, the total cell number was -26.3.

`COc1ccc2[nH]c([S@@+]([O-])Cc3ncc(C)c(OC)c3C)nc2c1` [Esomeprazole magnesium dihydrate]: the total cell number is -0.604.

Take `COc1ccc2[nH]c([S@@+]([O-])Cc3ncc(C)c(OC)c3C)nc2c1` [Esomeprazole Sodium]: the total cell number was 1.8.

For the origin of these results see the supplement of paper PMC6135742.
